# DT40 TDP1 no CPT = qHTS for Inhibitors of human tyrosyl-DNA phosphodiesterase 1 (TDP1): qHTS in cells in absence of CPT. DT40 Tdp1-/- hTDP1 cells, no CPT, ATP luminescence, 48 h. Potency, µM (titrated, usually from 46.2 µM), for the others: at the top dose activity change, negative = growth inhibition, hits mostly inhibitors. 420,000 compounds, 15% hits. AID 686978, 2013; note: potency is the fitted concentration of half-maximal effect; nearly all actives have a fitted effect of over 55% in size
#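 Luminescent ATP content (CellTiter-Glo) served as the growth readout. Knockout chicken DT40 cells expressing human TDP1 were exposed to compounds without camptothecin for a minimum 48 hr at 37 °C.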
# HT1080-NT tox = qHTS for induction of synthetic lethality in tumor cells producing 2HG: qHTS for the HT-1080-NT fibrosarcoma cell line; HT-1080-NT fibrosarcoma viability, CellTiter-Glo ATP luminescence, 48 h; Potency, µM (highest dose often 46.1 µM), for inactives: at the top dose activity, negative = less viability, actives largely listed as cytotoxic; 360,000 compounds, 1.6% hits; AID 686970, 2013;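 note: NT is the 2HG producing partner of a matched IDH1 knockdown line; potency is the fitted concentration of half-maximal effect; 0% = DMSO-treated cells and -100% = media-only wells without cells; nearly all actives have a fitted effect of over 55% in size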
#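 750 cells/well, RPMI + 5% FBS; 2 h settle, compound pin-transfer, 48 h at 37 degrees C. CellTiter-Glo 10 min RT, luminescence. Normalized to DMSO and media-only wells.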
# HT1080 IDH1KD tx = qHTS for induction of synthetic lethality in tumor cells producing 2HG: qHTS for the HT-1080-IDH1KD cell line; Potency, µM (titrated, usually from 46.1 µM), for inactives: at the highest dose activity, negative = toxicity, actives largely listed as cytotoxic; HT-1080 IDH1 knockdown viability, ATP luminescence, 48 h; 360,000 compounds, 2% hits; AID 686971, 2013;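 note: potency is the fitted concentration of half-maximal effect; 0% = DMSO wells and -100% = cell-free medium wells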
#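 Assay cells: HT-1080 with IDH1 knockdown, 750 per well, RPMI/5% FBS. Exposure: 48 h at 37 °C following 2 h pre-incubation. Read: CellTiter-Glo luminescence; fitted concentration-response, curve class assigned.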
# IL-1B inflam inh = qHTS for Inhibitors of Inflammasome Signaling: IL-1-beta AlphaLISA Primary Screen; 360,000 compounds, 4.7% hits; activity change, % at 57.5 µM; THP-1 LPS/ATP IL-1B secretion, AlphaLISA, 16 h; active compounds read low; in the data active = activity change below about -50%; inconclusive = mostly about -30% to -49%
#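 THP-1 cells pretreated 1 hr with compounds (up to 57.5 uM final), then stimulated with LPS (250 ng/mL final) plus ATP (1.25 mM final); secreted IL-1B measured by AlphaLISA after 16 hr, decreased signal indicating inhibition.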
# TDP1 cell CPT = qHTS for Inhibitors of human tyrosyl-DNA phosphodiesterase 1 (TDP1): qHTS in cells in presence of CPT. chicken DT40 Tdp1-/-;hTDP1 cells + 20 nM CPT, ATP luminescence, 48 h. Potency, µM (highest dose often 46.2 µM), inactives show at the top dose activity change, negative = growth inhibition, actives largely listed as inhibitors. 420,000 compounds, 12% hits. AID 686979, 2013; note: potency is the fitted concentration of half-maximal effect; nearly all actives have a fitted effect of over 55% in size
#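 Cell growth measured by CellTiter-Glo luminescence after a minimum 48 h, 37 C compound exposure with 20 nM CPT in Tdp1-knockout DT40 cells stably expressing hTDP1, seeded 400/well; qHTS titration format.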
# An asterisk follows results filed as active; ? = inconclusive; . = no result shown; ! = a repeat was not active; [ ] = remark or other dose. Rows were chosen to be rich in hits. Some 19% of all compounds tested hit in one or more screens of this group. Unless noted, calls come from the whole dose curve; as a rule, active = well fitted curve in the direction sought with a large enough effect; inconclusive = small, poorly fitted or top-dose-only effect, or another doubt; inactive = no such curve, though single readings can be large; an effect the other way counts as inactive or inconclusive. Unless noted, % is set by controls: 0 for no effect and ±100 for the full control effect.
SMILES,DT40 TDP1 no CPT,HT1080-NT tox,HT1080 IDH1KD tx,IL-1B inflam inh,TDP1 cell CPT
O=C(c1ccc(N2CCOCC2)c([N+](=O)[O-])c1)N1CCCCC1,1%,7%,6%,39,-11%
CN(CCc1ccccc1)C(=O)c1ccc(NC(=O)Cc2ccc([N+](=O)[O-])cc2)cc1,?,-4%,-3%,?,?
Cc1ccc(Nc2cc(=O)n(C)c(=O)[nH]2)cc1C,?,-4%,2%,29,?
CC(CS(=O)(=O)c1ccc2c(c1)NC(=O)CS2)C(=O)NCc1ccccc1Cl (stereo not given),-1%,5%,-5%,6,?
O=C(N1CCOCC1)N1CCCN(C(=O)N2CCOCC2)CC1,-9%,5%,8%,10,2%
O=C(c1cccc(Cl)c1)N1CCC(=O)N([C@H](COCc2ccccc2)Cc2ccccc2)CC1,18µM*,-30%,-16%,?,?
N/C(=N\OC(=O)c1ccc2c(c1)OCO2)c1ccncc1,5%,8%,2%,-54*,3%
CCCCNC(=S)Nc1ccc(C(F)(F)F)cc1,?,?,?,-94*,?
O=C(Nc1ccc2nc(-c3ccccc3)[nH]c2c1)c1ccco1,21µM*,-19%,-24%,0,?
O=C(Nc1cccc(S(=O)(=O)N2CCCC2)c1)[C@@H]1O[C@H](CO)[C@@H](O)[C@H]1O,0%,21%,29%,-76*,5%
CCc1nc2ccc(C(=O)N3CCN(S(=O)(=O)CC)CC3)cn2c1N(CC)Cc1cccc(Br)c1,?,5%,2%,-22,23µM*
COCCNC(=O)c1cnn2c1NC(c1ccco1)CC2C(F)(F)F (stereo not given),1%,3%,-1%,-4,-2%
COC(=O)c1cc(Br)c(=O)n(CCN2CCCC2)c1,-19%,1%,-2%,32,9%
CC(C)n1cc(CN2CCCC(C(=O)Nc3ccccc3Oc3cccnc3)C2)cn1 (stereo not given),-12%,0%,1%,1,-3%
COc1ccc(C2CC(=O)Nc3cc(OC)c(OC)cc32)cc1 (stereo not given),-28%,7%,3%,?,-21%
CCOC(=O)c1cccc(NC(=O)NCc2ccc3c(c2)CCN3C(=O)CC)c1,?,.,.,.,-23%
O=C(c1ccccc1[N+](=O)[O-])N1CCN(c2ccc(N3CCOCC3)nn2)CC1,-4%,3%,-1%,12,-6%
CC1CN(Cc2cccn2-c2cccnc2)Cc2cc(Cl)ccc2O1 (stereo not given),18µM*,.,.,.,-18%[9.04 µM]
O=C(Nc1ccccc1N1CCCCC1)c1ccc(F)c(S(=O)(=O)N2CCOCC2)c1,21µM*,-17%,-13%,21,16µM*
C=CCNC(=S)Nc1nc2c(cc1C(=O)OCC)CCCC2,23µM*,-13%,3%,5,?
CN1CC(c2ccc(C#N)cc2)C2(COc3ccccc3C2=O)C12C(=O)Nc1ccccc12 (stereo not given),-11%,-2%,-19%,9,-13%
O=S(=O)(CCN1CCCCC1)Oc1ccc(Cl)cc1Cl,9%,1%,1%,-8,-9%
Cc1nn2c(N3CCOCC3)c3c(nc2c1-c1ccccc1)CCCC3,?,0%,-3%,-18,?
CN1CCN(CCCNC(=O)Cn2ncc3c4ccccc4n(C)c3c2=O)CC1,-2%,2%,3%,-2,-4%
COCC(C)n1c(SCc2ccc(C(=O)OC)cc2)nc2ccccc2c1=O (stereo not given),9.2µM*,-16%,-24%,5,12µM*
SMILES,DT40 TDP1 no CPT,HT1080-NT tox,HT1080 IDH1KD tx,IL-1B inflam inh,TDP1 cell CPT
COc1ncc2nc(-c3ccc(F)cc3)c(=O)n(CCc3ccccc3)c2n1,18%,.,.,.,5%
O=C(Nc1ccc(F)cc1F)N1CCCC(c2nc(-c3ccc(F)cc3)no2)C1 (stereo not given),?,-1%,-13%,-15,18µM*
C#CCN(C[C@H]1[C@H](OC(=O)NC2CC2)[C@H](OC(=O)NC2CC2)C[C@H]2C(=O)N(c3ccccc3)C(=O)[C@@H]12)S(=O)(=O)c1ccc(C)cc1,-12%,1%,5%,11,-14%
COc1ccc(Cl)cc1-c1nc(SCC(N)=O)n[nH]1,8%,-8%,10%,-3,8%
COc1cccc(C(=O)Nc2ccc3c(c2)C(=O)NC3=O)c1,?,?,26%,0,5%
O=c1[nH]cnc2c1ncn2C1OC(CO)C(O)C1O (stereo not given),0.82µM*!,0%,3%,-4,0.58µM*!
c1ccc(C2(CN3CCNC[C@H]3Cc3cccc4ccccc34)CC2)cc1,?,-10%,-3%,-68*,?
CCOc1ccc(NC(=O)CCC(=O)N2CCSc3ccccc32)cc1,16µM*,-2%,0%,0,16µM*
CC(=O)NC(c1ccc(F)c(F)c1)c1nc(-c2cnc3ccccc3c2)cs1 (stereo not given),?,-6%,0%,9,?
CCOC(=O)c1c(Nc2ccc(OCC)cc2)nnc(-c2ccccc2)c1-c1ccccc1,21µM*,.,.,.,15µM*
NS(=O)(=O)c1ccc(N/N=C2/CCCCC2C2CCCCC2)c([N+](=O)[O-])c1 (stereo not given),10µM*,18µM*,?,-112*,21µM*
CCCNC(=O)c1nnsc1S(=O)c1ccc(Cl)cc1 (stereo not given),0.52µM*,18µM*,16µM*,-102*,0.41µM*
O=C(NCC1COc2ccccc2O1)c1cccs1 (stereo not given),-25%,0%,16%,-12,?
O=C1CC(c2ccc(F)cc2)CC2=C1C(c1ccc([N+](=O)[O-])o1)Nc1ccccc1N2 (stereo not given),16µM*,-6%,-12%,-74*,?
Fc1cccc(CNc2ncnc3cc(Cl)ccc23)c1F,10µM*,-16%,-19%,15,16µM*
Cc1ccc(-c2ccc3c(c2)O[C@H](CN(C)Cc2cncnc2)[C@@H](C)CN([C@H](C)CO)S3(=O)=O)cc1,23µM*,-7%,0%,-29,?

# Screening results as filed in PubChem.
